# Laboratory results reported in PubChem BioAssay (NCI).
# About 83,000 compounds went through this panel and 20% of them were active in at least one assay; those are over-represented in the sample as a whole.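 The endpoint reported here, percent growth, reads 100 for growth as untreated, 0 for no net growth and -100 for all cells dead.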 Unmarked numbers belong to inactive results. Active and inactive are the calls of the source. Rule for the calls: active = growth percent below 10; inactive = the rest.
# Experiments:
# Assay in all cases: NCI-60 one-dose screen, 48 h (100 = growth as untreated, 0 = no growth, -100 = all killed)
# Settings in all cases: 10 µM unless noted
# [1] = system: HCT-15 colon
# [2] = system: HT29 colon
# [3] = system: SNB-75 CNS
# [4] = system: SNB-19 CNS
# [5] = system: U251 CNS
# [6] = system: PC-3 prostate
# [7] = system: SK-MEL-5 melanoma
# [8] = system: UACC-62 melanoma
# [9] = system: LOX IMVI melanoma
# [10] = system: SK-MEL-28 melanoma
# [11] = system: SK-MEL-2 melanoma
# [12] = system: EKVX NSCLC
# [13] = system: SN12C renal
# [14] = system: UO-31 renal
# [15] = system: TK-10 renal
# [16] = system: ACHN renal
# [17] = system: CAKI-1 renal
# [18] = system: A498 renal
# [19] = system: MOLT-4 leukemia
# [20] = system: CCRF-CEM leukemia
Compound,growth [1] [%],growth [2],growth [3],growth [4],growth [5],growth [6],growth [7],growth [8],growth [9],growth [10],growth [11],growth [12],growth [13],growth [14],growth [15],growth [16],growth [17],growth [18],growth [19],growth [20] [%]
Cc1ccc(Cc2cnc(NC(=O)c3cc(C)oc3C)s2)cc1,39.1,51.3%,76.6%,84.2%,66.9%,72.8%,93.6%,47.6%,68.9%,81.3%,85.6%,57.4%,86.9%,61.2%,63.6%,70.4%,38.4%,84.4%,60.2%,
COc1cc2nc3cc([N+](=O)[O-])ccc3c(NCCNCC(C)(C)O)c2cc1OC,17,-11.7% (active),-55.7% (active),-10.5% (active),-23.6% (active),-35.6% (active),-71.3% (active),-48.6% (active),-40.9% (active),-25.7% (active),-45.5% (active),7.08% (active),-17.1% (active),27.7%,9.89% (active),6.39% (active),16.1%,-48.8% (active),5.85% (active),
O=C(NCc1ccc(Cn2c(=O)sn(-c3ccc(Cl)cc3)c2=O)cc1)OCc1ccc2c(Cl)cc(Cl)c(O)c2n1,15.7,111%,69%,39.1%,36.3%,35.5%,33%,33.4%,31.6%,47%,74.3%,44%,38.1%,13%,63.7%,26%,52.1%,70.1%,19.3%,31.9
Nc1ncnc2c1C(c1ccc([N+](=O)[O-])cc1)c1sc3c(F)cccc3c1O2 (stereo unspecified),102,112%,97%,102%,92.4%,91.6%,98.4%,81%,84.2%,106%,107%,98.4%,97.1%,68.4%,129%,89.8%,74.9%,97.8%,93.4%,94.3
CN1CCN(CCNC(=O)c2cccc(CN3c4cccc5c4C(=Cc4cccnc43)N(C)C5=O)c2)CC1,10.7,17.7%,-11.2% (active),42.9%,48.2%,39.6%,12.9%,17.3%,8.25% (active),67.8%,62%,40.8%,42.8%,14.3%,25.4%,23.5%,,30.9%,47.4%,47
Cc1cnc(C(=O)NNc2nc3sc4c(c3c(=O)[nH]2)C(C)CCC4)cn1 (stereo unspecified),26,27.9%,36.8%,22.3%,10.4%,29.7%,-38.1% (active),8.87% (active),0.703% (active),23.3%,24.7%,23.5%,26%,4.88% (active),33.5%,11.8%,6.98% (active),33.9%,15.7%,
